{"source": "the supplement of paper PMC8728848", "note": "This excerpt belongs to a sample that is enriched for the strongest signals."}
{"system": "Gal(b1-4)GlcNAc(b1-3)Gal(b1-4)Glc", "assay": "glycan array binding signal (z-score within array); higher = stronger binding", "conditions": "glycan notation: IUPAC condensed, linker removed", "method_in_brief": "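Glycan array data were curated from 3228 arrays in the Consortium for Functional Glycomics database and kept only where the protein sequence was available. Glycan names were converted to IUPAC-condensed notation, and columns mapping to the same glycan were averaged. The binding signal is a within-array Z-score, averaged across arrays of the same protein sequence at different concentrations or buffers and across linkers. Negative Z-scores can be read as non-binding.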"}
{"substance": "Neurocan (Homo sapiens), O14594", "glycan array binding signal (z-score)": -0.263}
{"substance": "Siglec-8 (Homo sapiens), Q9NYZ4", "glycan array binding signal (z-score)": -0.209}
{"substance": "CHI3L1 (Homo sapiens), P36222", "glycan array binding signal (z-score)": -0.106}
